# Experimental data: PubChem BioAssay (Tox21)
# Results filed as inconclusive are left out. Unmarked numbers belong to inactive results. The source made the active and inactive calls. The call rests on the fitted dose curve; in most records, active means well fitted cell-killing curve with a large enough effect in the repeat runs; inconclusive means weak or mixed curves, or effect the other way; inactive means flat fitted curve, though single readings scatter.
# Assay: cAMP Responsive Elements (CRE) small molecule antagonists, cell-based qHTS assay: qHTS cell viability counter screen (AID 2060913); further: nearly all actives have a fitted effect of over 40% in size
# Conditions: CRE-bla HEK293T viability, CellTiter-Glo luminescence, 5 h; series mostly up to 92.4 µM; viability change, negative = cytotoxic: at the top concentration
# Summary of the method: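 Steps: cells plated and held 18 hrs at 37 C/5% CO2; compounds and NKH477 (0.25 uM final) added; 3 hrs incubation; reporter substrate read; CellTiter-Glo added to measure cytotoxicity by luminescence.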
# On the % scale 0 is the no-effect control and ±100 the full control effect.
Structure (SMILES),"viability change, negative = cytotoxic",Potency
Cc1coc2c1CCC(C)C2 (stereo not given),-0.185%,
CC(C)(C)C(=O)Cl,1.32%,
CCCCCCCCCCCCN=C(N)N,-6.77% [at 3.27 µM],
C=CC1(C)OC(=O)N(c2cc(Cl)cc(Cl)c2)C1=O (stereo not given),,inactive
CCCCC(CC)COC(=O)c1ccc(C(=O)OCC(CC)CCCC)c(C(=O)OCC(CC)CCCC)c1 (stereo not given),,inactive
Cc1cccc(Cc2cnc[nH]2)c1C,0.0154% [at 42.5 µM],
CC(=O)c1ccc(-c2ccccc2)cc1,-1.32%,
CCCCP(CCCC)CCCC,-6.44%,
C/C(=C\c1ccccc1)[N+](=O)[O-],5.08%,
COCc1cnc(C2=NC(C)(C(C)C)C(=O)N2)c(C(=O)O)c1 (stereo not given),9.19%,
C=C(C)C(=O)OCC1CO1 (stereo not given),,inactive
CC(Cc1ccccc1)N(C)Cc1ccco1 (stereo not given),0.988% [at 42.5 µM],
CON(C)C(=O)Nc1ccc(Cl)cc1,-4.27%,
CCCCCCCCC(=O)NCc1ccc(O)c(OC)c1,,inactive
Oc1ccc([C@H]2CNCc3c2ccc(O)c3O)cc1O,10% [at 42.5 µM],
COC(=O)C(Br)CBr (stereo not given),-3.12%,
O=C(O)C(F)(F)C(F)(F)C(F)(F)C(F)(F)C(F)(F)C(F)(F)C(F)(F)F,,inactive
O=c1ccc(=O)[nH][nH]1,6.22%,
CC(O)CCO (stereo not given),,inactive
c1ccc2c(c1)-c1cccc3cccc-2c13,,inactive

Structure (SMILES),"viability change, negative = cytotoxic",Potency
O=[N+]([O-])c1ccc(Cl)cc1,,inactive
C=CCN1CC[C@]23CCCC[C@H]2[C@H]1Cc1ccc(O)cc13,1.11% [at 42.5 µM],
CCNCC,,inactive
O=S(=O)(O)F,8.06%,
Cc1cccc(C#N)c1,-12%,
Nc1cccnc1,,inactive
COP(=S)(OC)Oc1ccc(S(N)(=O)=O)cc1,0.211% [at 42.5 µM],
CC(O)CCl (stereo not given),2.25%,
CCOCn1c(-c2ccc(Cl)cc2)c(C#N)c(Br)c1C(F)(F)F,-26.9%,
CCCCC(C#N)(Cn1cncn1)c1ccc(Cl)cc1 (stereo not given),,inactive
O=[N+]([O-])C(Br)Br,4.41%,
C[C@H]1[C@@H]2Cc3ccc(O)cc3[C@@]1(C)CCN2C,-0.732% [at 240 µM],
O=C(O)C1C2CCC(O2)C1C(=O)O (stereo not given),,inactive
c1ccc2cc3c(cc2c1)-c1cccc2cccc-3c12,4.25%,
C[N+](C)(C)CC1CO1 (stereo not given),-0.498%,
Nc1c(Br)cc([N+](=O)[O-])cc1[N+](=O)[O-],4.82%,
O=C(O)CCl,,inactive
CC1CC(=O)O1 (stereo not given),,inactive
Nc1ccccc1,,inactive
COc1ccccc1OC,3.83%,

# Assay: cAMP Responsive Elements (CRE) small molecule agonists, cell-based qHTS assay: qHTS cell viability counter screen (AID 2060914);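 further: viability read after 3 h of compound exposure; nearly all actives have a fitted effect of over 50% in size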
# Conditions: CRE-bla HEK293T viability, CellTiter-Glo luminescence, 5 h; series mostly up to 92.4 µM; activity change, negative = cytotoxicity: at the top concentration
# Summary of the method: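 Cytotoxicity counter screen multiplexed with the CRE-bla reporter assay in HEK 293T cells: 3 h compound exposure at 37 °C, followed by CellTiter-Glo luminescence measured in the same wells.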
Structure (SMILES),"activity change, negative = cytotoxicity",Potency
Cc1coc2c1CCC(C)C2 (stereo not given),-1.83%,
CC(C)(C)C(=O)Cl,-0.336%,
CCCCCCCCCCCCN=C(N)N,-15.8% [at 3.27 µM],
C=CC1(C)OC(=O)N(c2cc(Cl)cc(Cl)c2)C1=O (stereo not given),,inactive
CCCCC(CC)COC(=O)c1ccc(C(=O)OCC(CC)CCCC)c(C(=O)OCC(CC)CCCC)c1 (stereo not given),,inactive
Cc1cccc(Cc2cnc[nH]2)c1C,-2.13% [at 42.5 µM],
CC(=O)c1ccc(-c2ccccc2)cc1,0.957%,
CCCCP(CCCC)CCCC,1.19%,
C/C(=C\c1ccccc1)[N+](=O)[O-],16.1%,
COCc1cnc(C2=NC(C)(C(C)C)C(=O)N2)c(C(=O)O)c1 (stereo not given),8.94%,
C=C(C)C(=O)OCC1CO1 (stereo not given),,inactive
CC(Cc1ccccc1)N(C)Cc1ccco1 (stereo not given),0.313% [at 42.5 µM],
CON(C)C(=O)Nc1ccc(Cl)cc1,1.08%,
CCCCCCCCC(=O)NCc1ccc(O)c(OC)c1,,inactive
Oc1ccc([C@H]2CNCc3c2ccc(O)c3O)cc1O,5.24% [at 42.5 µM],
COC(=O)C(Br)CBr (stereo not given),0.399%,
O=C(O)C(F)(F)C(F)(F)C(F)(F)C(F)(F)C(F)(F)C(F)(F)C(F)(F)F,4.51%,
O=c1ccc(=O)[nH][nH]1,,inactive
CC(O)CCO (stereo not given),,inactive
c1ccc2c(c1)-c1cccc3cccc-2c13,,inactive

Structure (SMILES),"activity change, negative = cytotoxicity",Potency
O=[N+]([O-])c1ccc(Cl)cc1,,inactive
C=CCN1CC[C@]23CCCC[C@H]2[C@H]1Cc1ccc(O)cc13,-7.52% [at 42.5 µM],
CCNCC,-2.36%,
O=S(=O)(O)F,-7.85%,
Cc1cccc(C#N)c1,-3.11%,
Nc1cccnc1,,inactive
COP(=S)(OC)Oc1ccc(S(N)(=O)=O)cc1,1.33% [at 42.5 µM],
CC(O)CCl (stereo not given),9.05%,
CCOCn1c(-c2ccc(Cl)cc2)c(C#N)c(Br)c1C(F)(F)F,-21.9%,
CCCCC(C#N)(Cn1cncn1)c1ccc(Cl)cc1 (stereo not given),,inactive
O=[N+]([O-])C(Br)Br,7.22%,
C[C@H]1[C@@H]2Cc3ccc(O)cc3[C@@]1(C)CCN2C,-1.28% [at 240 µM],
O=C(O)C1C2CCC(O2)C1C(=O)O (stereo not given),22.4%,
c1ccc2cc3c(cc2c1)-c1cccc2cccc-3c12,1.47%,
C[N+](C)(C)CC1CO1 (stereo not given),-15%,
Nc1c(Br)cc([N+](=O)[O-])cc1[N+](=O)[O-],-20.8%,
O=C(O)CCl,,inactive
CC1CC(=O)O1 (stereo not given),,inactive
Nc1ccccc1,,inactive
COc1ccccc1OC,15.9%,
